In PubChem BioAssay AID743314 (Broad Institute, 2014):
Measured potencies and affinities stand elsewhere. Results filed as inconclusive are left out. Activity calls are given as the source filed them.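 How the source made its calls: active means fitted half-maximal concentration no higher than twice the top tested dose, in every repeat run; inconclusive means repeat runs disagree, poor fit, or flat partial inhibition; inactive means the rest.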

The compounds below were run against Endoplasmic reticulum aminopeptidase 1 (Homo sapiens) (UniProt Q9NZ08) (assay: inhibition of human ERAP1 enzyme activity – biochemical, cherry-pick, set 2, plate reader, dose response (AID 743314;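 further: 0% = neutral control wells and -100% = L-leucinethiol positive control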)). Settings: Recombinant ERAP1, Leu-AMC fluorescence, 60 min; series mostly up to 11 µM.
Sequence of Endoplasmic reticulum aminopeptidase 1 (Homo sapiens) (Q9NZ08 whole entry, looked up): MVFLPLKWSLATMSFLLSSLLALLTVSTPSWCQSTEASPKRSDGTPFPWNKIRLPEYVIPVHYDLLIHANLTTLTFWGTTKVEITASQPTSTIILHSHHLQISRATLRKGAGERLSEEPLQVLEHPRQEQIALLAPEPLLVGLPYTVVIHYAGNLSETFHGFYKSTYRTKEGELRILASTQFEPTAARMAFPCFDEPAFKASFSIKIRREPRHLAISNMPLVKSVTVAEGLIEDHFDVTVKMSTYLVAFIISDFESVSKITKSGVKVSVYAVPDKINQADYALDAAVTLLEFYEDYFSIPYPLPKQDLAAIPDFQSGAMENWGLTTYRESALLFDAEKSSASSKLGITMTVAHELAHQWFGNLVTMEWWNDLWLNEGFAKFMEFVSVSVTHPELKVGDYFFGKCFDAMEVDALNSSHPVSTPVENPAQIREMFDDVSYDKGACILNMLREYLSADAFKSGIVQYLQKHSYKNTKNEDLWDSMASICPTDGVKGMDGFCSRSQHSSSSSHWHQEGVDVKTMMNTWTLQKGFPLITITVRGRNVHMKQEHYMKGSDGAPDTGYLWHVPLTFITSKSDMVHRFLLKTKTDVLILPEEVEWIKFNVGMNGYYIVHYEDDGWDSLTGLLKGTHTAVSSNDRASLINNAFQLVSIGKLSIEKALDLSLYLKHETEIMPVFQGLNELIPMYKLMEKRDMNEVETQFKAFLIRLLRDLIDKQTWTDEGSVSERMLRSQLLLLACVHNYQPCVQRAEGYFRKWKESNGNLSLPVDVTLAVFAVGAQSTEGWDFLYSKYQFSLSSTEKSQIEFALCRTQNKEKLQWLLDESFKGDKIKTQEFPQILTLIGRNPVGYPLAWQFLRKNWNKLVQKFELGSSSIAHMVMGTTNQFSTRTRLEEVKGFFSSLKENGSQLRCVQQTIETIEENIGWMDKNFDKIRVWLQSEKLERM

outcome, inactive:
C[C@@H]1CN([C@H](C)CO)S(=O)(=O)c2ccc(-c3ccccc3)cc2O[C@H]1CN(C)S(C)(=O)=O
COc1cc2cc(C(=O)N3CCN(Cc4ccc5c(c4)OCO5)CC3)c(=O)oc2cc1OC
CN(CC(=O)Nc1cccc(F)c1)C(=O)CCc1nc2ccccc2c(=O)[nH]1
COc1ccc(CN(C)C[C@@H]2Oc3c(NC(=O)NC4CCCCC4)cccc3C(=O)N([C@H](C)CO)C[C@H]2C)cc1
COCc1cn(CC[C@@H]2CC[C@H](NC(=O)CCN3CCCCC3)[C@H](CO)O2)nn1
Cn1cnc(Sc2ncnc3nc[nH]c23)c1[N+](=O)[O-]
C[C@H](CO)N1C[C@H](C)[C@@H](CN(C)S(=O)(=O)c2ccccc2)Oc2ccc(NC(=O)CCN3CCOCC3)cc2C1=O
Cc1cc(C)n2nc(C(=O)Nc3ccc(N4CCOCC4)cc3)nc2n1
CCCC#Cc1ccc(CC[C@H]2O[C@H]3CC[C@H](CO)O[C@H]3C[C@@H]2NC(=O)CN2CCOCC2)cc1
COc1ccccc1OCCNC(=O)C1CCCCC1
CCCNC(=O)C[C@H]1CC[C@@H]2[C@H](COC[C@H](O)CN2C(=O)Nc2cccc(Cl)c2)O1
CC(C)[C@H](NC(N)=O)C(=O)NNC(=O)COc1cccc(C(F)(F)F)c1
C[C@H]1CCCCO[C@@H](CN(C)S(=O)(=O)c2cn(C)cn2)[C@@H](C)CN([C@@H](C)CO)C(=O)c2cc(NC(=O)Nc3ccccc3)ccc2O1
CC(=O)N1CC[C@@H]2[C@H]1c1cc(-c3ccc(C#N)cc3)ccc1N(C)[C@H]2CO
CCn1c(SCC(=O)NCc2ccccc2)nnc1C(CO)NC(=O)c1ccccc1 (stereo not drawn)
O=C(CC1CC1)N1[C@H](CO)[C@@H](c2ccccc2)C12CN(Cc1cc(F)ccc1F)C2
CCOC(=O)c1c(NC(=O)COC(=O)CCNS(=O)(=O)c2ccccc2)sc(C(=O)NC)c1C
COc1ccc(C#Cc2cccc(-c3nc(C(=O)N4CCN(C)CC4)cc4c3[C@@H](CCO)N(S(=O)C(C)(C)C)C4)c2)cc1OC (stereo partly drawn)
O=C(COC(=O)c1ccc(CO)cc1)Nc1ccc2ccccc2c1
COc1ccc2c3c([nH]c2c1)[C@H](CO)N(CC1CC1)CC31CCN(C(=O)c2ccccc2F)CC1
C[C@@H]1CN([C@H](C)CO)C(=O)c2cccc(NS(=O)(=O)c3ccc(Cl)cc3)c2O[C@@H]1CN(C)C(=O)Nc1ccccc1
CC(C)NC(=O)C1C(c2ccc(C(F)(F)F)cc2)=Nc2ccccc2N1C(=O)c1ccco1 (stereo not drawn)
CCc1ccccc1NC(=O)CCC(=O)N1CCN(C(C)=O)CC1
COc1ccc(NC(=O)Nc2cccc3c2O[C@H](CN(C)Cc2ccc(C(=O)O)cc2)[C@H](C)CN([C@@H](C)CO)C3=O)cc1
Cc1noc(C)c1NC(=O)N(C)C[C@H]1Oc2c(NC(=O)Nc3ccc(F)cc3)cccc2C(=O)N([C@@H](C)CO)C[C@H]1C
CSc1cccc(NC(=O)CCCNC(=O)c2ccc(Cl)cc2)c1
COc1ccc2c3c([nH]c2c1)[C@H](CO)N(S(=O)(=O)c1cn(C)cn1)CC31CCN(CC2CCCCC2)CC1
COc1ccc(CN(C)C[C@@H]2OCCCC[C@H](C)Oc3ccc(NS(=O)(=O)c4cccs4)cc3C(=O)N([C@H](C)CO)C[C@H]2C)cc1
CCOCc1c(C(=O)Nc2ccc(OC)nc2)oc2ccccc12
COc1ccc(S(=O)(=O)NC[C@@H]2CC[C@H]3[C@H](CN3Cc3cc(F)ccc3F)O2)cc1
CN(Cc1ccccc1)C(=O)c1ncn(C)c1C(=O)N(C)Cc1ccccc1
CC(C)NC(=O)N[C@@H]1CC[C@@H](CCNS(=O)(=O)c2ccc(Cl)cc2)O[C@@H]1CO
O=c1cc(CN2CCN(Cc3ccccc3)CC2)c2ccc(O)cc2o1
C[C@H]1CCCCO[C@@H](CN(C)C)[C@@H](C)CN([C@@H](C)CO)C(=O)c2cc(NS(=O)(=O)c3ccc(Cl)cc3)ccc2O1
C/C=C/c1ccc([C@H]2[C@@H](CO)N(C(=O)CC)[C@@H]2CNCC2CCCCC2)cc1
C[C@@H]1CN([C@@H](C)CO)C(=O)c2cc(NC(=O)CCN3CCOCC3)ccc2O[C@H]1CN(C)S(=O)(=O)c1ccccc1
CN1c2ccc(-c3ccccc3)cc2[C@H]2[C@H](CCN2C(=O)c2ccccc2)[C@@H]1CO

Activity change, negative = inhibition, inactive:
C[C@@H]1CN([C@H](C)CO)C(=O)c2cc(NC(=O)C3CC3)ccc2O[C@H]1CN(C)Cc1ccncc1 26.1% [at 2.6 µM]
